# Results: publication PMC12440807
# Target: Transcription elongation factor SPT6 (UniProt Q7KZ85)
# Test: cross-link between two proteins; cross-linking mass spectrometry
row,Substance,listed as a hit
1,"Transcription elongation factor SPT5, O00267",yes
2,"Transcription elongation factor SPT4, P63272",yes
3,"DNA-directed RNA polymerase II subunit RPB7, P62487",yes
